Assay results as given in PubChem BioAssay (EPA / NIEHS).
The source made the active and inactive calls. How the source made its calls: active means hit-call score of the fitted dose curve at least 0.9, where 1 is the maximum; inactive means score below 0.9.

Columns and labels:
[1] = CEETOX_H295R_CORTISOL: CeeTox H295R High-throughput Steroidogenesis Assay for Cortisol (AID 2283438); details: actives raise or lower the signal;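 further: cortisol secreted into medium quantified by LC-MS/MS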
In short: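 Human adrenocortical H295R cells (passage ≤10) received test chemicals for 48 h after forskolin priming. Secreted cortisol was measured by LC-MS/MS.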

[2] = CEETOX_H295R_DOC: CeeTox H295R High-throughput Steroidogenesis Assay for DOC (AID 2283439); details: actives raise or lower the signal
In short: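 Secreted DOC was quantified from H295R media by HPLC-MS/MS after 48 h chemical exposure following 48 h forskolin (10 uM) prestimulation. Values were fitted in both directions relative to DMSO, the negative control and baseline.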

[3] = CEETOX_H295R_ESTRONE: CeeTox H295R High-throughput Steroidogenesis Assay for Estrone (AID 2283441); details: actives raise or lower the signal;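 further: estrone secreted into medium measured by LC-MS/MS after dansyl derivatization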;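 on AC50: human adrenal H295R cells prestimulated with forskolin for two days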
In short: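 H295R cells; 48 h forskolin (10 uM) prestimulation; 48 h compound exposure, 0.1% DMSO final. Medium estrone: MTBE extraction, dansyl derivatization, HPLC-MS/MS. Bidirectional fit vs DMSO.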

[4] = CEETOX_H295R_PROG: CeeTox H295R High-throughput Steroidogenesis Assay for Progesterone (PROG) (AID 2283442); details: actives raise or lower the signal;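 on AC50: human H295R adrenal cells primed with 10 µM forskolin before dosing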
In short: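 H295R adrenal cells prestimulated 48 h with 10 uM forskolin, then exposed 48 h to test chemical in 0.1% DMSO. Progesterone in medium quantified by HPLC-MS/MS after MTBE extraction; viability checked by MTT in same wells.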

[5] = read-out: Tumor necrosis factor receptor superfamily member 6 (Homo sapiens) (UniProt P25445); assay: LTEA_HepaRG_FAS: Life Technologies and Expression Analysis (LTEA) Assay for Fas cell surface death receptor (FAS) using HepaRG (AID 2283447); details: mRNA level, 48 h; actives raise or lower the signal
In short: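 FAS transcript level was measured by TaqMan qRT-PCR against three housekeeping genes after 48 h chemical exposure. Cells were HepaRG, 0.5% DMSO vehicle, with a top concentration of 100 uM and half-log dilutions over eight points, in duplicate.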

[6] = read-out: Fatty acid synthase (Homo sapiens) (UniProt P49327); assay: LTEA_HepaRG_FASN: Life Technologies and Expression Analysis (LTEA) Assay for Fatty Acid Synthase (FASN) using HepaRG (AID 2283448); details: mRNA level, 48 h; actives raise or lower the signal;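 on AC50: differentiated human HepaRG liver cells in serum-free induction medium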
In short: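 Transcript-level assay: HepaRG liver cells are treated for 48 h across an eight-point range topping at 100 uM, and FASN mRNA, normalized to three housekeeping genes, is compared with DMSO controls in both directions.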

[7] = read-out: Cyclin D2 (CCND2), CCND2 (gene 894); assay: LTEA_HepaRG_CCND2: Life Technologies and Expression Analysis (LTEA) Assay for Cyclin D2 (CCND2) using HepaRG (AID 2283449); details: mRNA level, 48 h; actives raise or lower the signal
In short: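 Read-out is CCND2 mRNA level measured by qRT-PCR in human HepaRG liver cells and normalised to three housekeeping genes. Chemicals were applied for 48 h at up to 100 uM, with gain or loss fitted relative to 0.5% DMSO.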

[8] = read-out: Cyclin Dependent Kinase Inhibitor 1A (CDKN1A), CDKN1A (gene 1026); assay: LTEA_HepaRG_CDKN1A: Life Technologies and Expression Analysis (LTEA) Assay for Cyclin Dependent Kinase Inhibitor 1A (CDKN1A) using HepaRG (AID 2283450); details: mRNA level, 48 h; actives raise or lower the signal
In short: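 Differentiated HepaRG cells in serum-free induction medium, exposed 48 h in duplicate to eight half-log concentrations up to 100 uM in 0.5% DMSO. mRNA measured by TaqMan qRT-PCR, normalized to ACTB, GAPDH, POLR2A; bidirectional fit versus DMSO.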

[9] = CEETOX_H295R_CORTIC: CeeTox H295R High-throughput Steroidogenesis Assay for Corticosterone (CORTIC) (AID 2283437); details: actives raise or lower the signal;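 further: corticosterone secreted into medium quantified by mass spectrometry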;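 on AC50: human H295R adrenal cells prestimulated with forskolin before chemical exposure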
In short: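 Corticosterone secreted into medium is measured by reverse-phase HPLC with tandem MS following liquid-liquid extraction. Cells are forskolin-stimulated (10 uM, 48 h) before 48 h test exposure; activity fitted in both directions against DMSO.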

[10] = CEETOX_H295R_ESTRADIOL: CeeTox H295R High-throughput Steroidogenesis Assay for Estradiol (AID 2283440); details: actives raise or lower the signal;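 further: estradiol secreted into medium quantified by LC-MS/MS after dansyl derivatisation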
In short: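 H295R cells pre-stimulated 48 h with 10 uM forskolin, then exposed 48 h to chemical in 0.1% DMSO. Medium estradiol quantified by MTBE extraction, dansyl derivatisation and HPLC-MS/MS; bidirectional fit versus DMSO; MTT viability required >/=70%.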

Measured: AC50

Fatty acid synthase (Homo sapiens), sequence (P49327 whole entry, looked up): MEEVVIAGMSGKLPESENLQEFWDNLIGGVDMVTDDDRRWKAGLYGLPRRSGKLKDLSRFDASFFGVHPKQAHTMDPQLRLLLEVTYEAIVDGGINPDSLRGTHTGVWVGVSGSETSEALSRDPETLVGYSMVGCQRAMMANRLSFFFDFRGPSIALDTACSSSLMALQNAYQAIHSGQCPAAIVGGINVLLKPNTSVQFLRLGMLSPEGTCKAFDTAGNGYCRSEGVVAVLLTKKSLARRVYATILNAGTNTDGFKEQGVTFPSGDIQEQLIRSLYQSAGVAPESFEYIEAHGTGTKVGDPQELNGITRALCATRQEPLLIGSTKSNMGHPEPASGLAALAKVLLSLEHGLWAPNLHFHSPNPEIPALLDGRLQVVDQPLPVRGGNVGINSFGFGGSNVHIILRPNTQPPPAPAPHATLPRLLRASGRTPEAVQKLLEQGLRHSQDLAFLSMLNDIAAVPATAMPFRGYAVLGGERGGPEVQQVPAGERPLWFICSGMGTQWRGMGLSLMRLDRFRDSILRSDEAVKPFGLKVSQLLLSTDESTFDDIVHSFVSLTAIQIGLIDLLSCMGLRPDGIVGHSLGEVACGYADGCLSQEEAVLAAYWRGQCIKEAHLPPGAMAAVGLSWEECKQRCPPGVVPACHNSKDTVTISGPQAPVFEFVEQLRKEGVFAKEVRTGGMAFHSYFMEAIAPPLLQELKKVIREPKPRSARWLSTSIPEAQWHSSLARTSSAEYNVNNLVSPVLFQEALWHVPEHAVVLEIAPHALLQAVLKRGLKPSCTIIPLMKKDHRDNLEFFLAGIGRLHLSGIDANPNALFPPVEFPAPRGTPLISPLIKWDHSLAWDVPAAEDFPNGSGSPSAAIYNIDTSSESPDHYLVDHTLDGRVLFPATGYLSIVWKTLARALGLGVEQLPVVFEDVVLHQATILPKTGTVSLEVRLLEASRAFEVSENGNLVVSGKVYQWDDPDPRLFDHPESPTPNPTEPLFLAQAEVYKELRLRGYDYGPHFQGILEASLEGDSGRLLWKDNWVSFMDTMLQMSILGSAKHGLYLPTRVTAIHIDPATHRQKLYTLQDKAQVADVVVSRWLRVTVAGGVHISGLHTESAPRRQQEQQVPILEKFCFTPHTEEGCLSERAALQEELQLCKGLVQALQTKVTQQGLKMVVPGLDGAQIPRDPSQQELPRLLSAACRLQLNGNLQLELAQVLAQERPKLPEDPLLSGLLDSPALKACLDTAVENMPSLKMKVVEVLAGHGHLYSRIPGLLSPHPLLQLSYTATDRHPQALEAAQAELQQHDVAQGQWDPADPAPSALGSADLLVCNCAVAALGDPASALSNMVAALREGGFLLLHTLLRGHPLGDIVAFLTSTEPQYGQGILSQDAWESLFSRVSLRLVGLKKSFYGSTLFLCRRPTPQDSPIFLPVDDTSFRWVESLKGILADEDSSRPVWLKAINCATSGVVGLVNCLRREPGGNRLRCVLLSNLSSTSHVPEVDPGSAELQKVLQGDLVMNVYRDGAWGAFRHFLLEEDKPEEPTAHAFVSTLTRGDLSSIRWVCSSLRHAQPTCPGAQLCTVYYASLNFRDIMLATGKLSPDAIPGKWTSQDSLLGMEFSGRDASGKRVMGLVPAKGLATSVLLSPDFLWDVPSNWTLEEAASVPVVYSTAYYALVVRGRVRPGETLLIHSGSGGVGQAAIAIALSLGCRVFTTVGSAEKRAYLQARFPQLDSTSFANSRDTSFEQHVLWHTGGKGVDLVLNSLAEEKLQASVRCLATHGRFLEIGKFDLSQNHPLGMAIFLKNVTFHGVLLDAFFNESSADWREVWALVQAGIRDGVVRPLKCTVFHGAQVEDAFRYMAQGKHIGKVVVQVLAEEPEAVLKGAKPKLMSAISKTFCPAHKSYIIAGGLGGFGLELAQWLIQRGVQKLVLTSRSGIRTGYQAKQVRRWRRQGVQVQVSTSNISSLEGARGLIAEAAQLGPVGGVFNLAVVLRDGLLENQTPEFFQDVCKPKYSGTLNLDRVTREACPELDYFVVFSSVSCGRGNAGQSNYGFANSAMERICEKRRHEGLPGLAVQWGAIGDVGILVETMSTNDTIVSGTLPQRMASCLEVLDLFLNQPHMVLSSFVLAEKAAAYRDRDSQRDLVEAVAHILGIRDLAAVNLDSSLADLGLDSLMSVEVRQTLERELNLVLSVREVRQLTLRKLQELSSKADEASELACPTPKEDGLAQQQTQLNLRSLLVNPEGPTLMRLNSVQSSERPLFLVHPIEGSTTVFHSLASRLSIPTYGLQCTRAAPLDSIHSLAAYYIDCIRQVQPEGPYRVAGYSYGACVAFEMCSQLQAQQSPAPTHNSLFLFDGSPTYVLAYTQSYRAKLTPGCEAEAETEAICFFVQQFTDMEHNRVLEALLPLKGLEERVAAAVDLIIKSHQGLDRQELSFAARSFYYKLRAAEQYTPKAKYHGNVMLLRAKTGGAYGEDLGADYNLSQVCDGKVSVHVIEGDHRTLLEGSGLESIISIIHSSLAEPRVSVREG

CCCCCCCCO
not listed: [9] | [10]
inactive: all other assays above

O=C(O)c1cccc(N(Cc2cccnc2)c2ccc(OC(F)F)c(OC(F)F)c2)c1
inactive: [4] | [5] | [8]
active: [6] 81.3 µM | [7] 0.00643 µM

Cc1c(-c2cccnc2)c2ccccc2n1CCCCC(=O)O
active: [4] 7.25 µM
inactive: [5] | [6] | [7] | [8]

Nc1ccc(Nc2ccccc2)cc1
active: [1] 65.8 µM | [2] 4.03 µM
not listed: [3] | [10]
inactive: all other assays above

Oc1ccc2c(c1)-c1ccccc1C2
active: [9] 11.5 µM | [1] 81.5 µM | [2] 30.3 µM | [4] 30.8 µM
inactive: [5] | [6] | [8]

COc1ccc(-n2nc(C(F)F)cc2-c2ccc(S(C)=O)cc2)cc1 (stereo unspecified)
not listed: [3] | [10]
inactive: all other assays above

CCOc1cccc(-n2cc(C(=O)N3CCN(c4cc(C(=O)O)c5ccccc5c4)CC3)nc2-c2ccc(C)cc2)c1
active: [6] 80.5 µM
not listed: [3] | [10]
inactive: all other assays above

CCCCCCCCCCCCCCCO
active: [4] 14.8 µM
inactive: [5] | [6] | [7] | [8]

O=c1[nH]c2ccc(S(=O)CCN3CCC(Cc4ccc(F)cc4)CC3)cc2o1 (stereo unspecified)
active: [9] 1.56 µM | [1] 6.88 µM
inactive: all other assays above

CN(C)c1ccc(Cc2ccc(N(C)C)cc2)cc1
active: [4] 3.81 µM | [5] 50 µM
inactive: [1] | [2] | [6] | [7] | [8]

CCOC(=O)c1ccc(C2CCC(NC[C@H](O)COc3ccc(O)c(NS(C)(=O)=O)c3)CC2)cc1 (stereo partly specified)
active: [9] 9.35 µM | [2] 2.84 µM | [4] 2.61 µM
not listed: [3] | [10]
inactive: all other assays above

CC(C)CC(C)(O)C#CC(C)(O)CC(C)C (stereo unspecified)
not listed: [3] | [5] | [10]
inactive: all other assays above

CC(C)=CCCC(C)=CC=O
inactive: [4] | [5] | [6] | [8]
active: [9] 78.6 µM | [1] 75 µM

CC[C@H]1CC[C@H](NCc2cc3c(cc2OC)[C@H]2C[C@H]2C(=O)N3C)[C@H](c2ccccc2)N1
active: [10] 6.19 µM | [3] 7.37 µM | [6] 57.7 µM
inactive: all other assays above

COc1cccc(-c2ccc(/C=C\CN3CCCCCC3)cc2Cl)c1
active: [5] 77.5 µM | [6] 45.2 µM
not listed: [7]
inactive: all other assays above
